The sample as a whole holds a higher share of hits than the screen did.
PD-1 reverse act – reversal of PD-1 mediated T-cell inhibition; primary human CD4 T cells, PD-L1 beads, CellTiter-Glo 96 h; activation, % (no concentration beside the values); 29,000 tested, under 10 active; call rule not given here;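 note: 0% = median vehicle wells and 100% = positive control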
STK33 inh – human STK33 kinase inhibition; inhibition, % at 12.5 µM; Q9BYT3; ADP-Glo luminescence, MBP substrate; 0.44% of 27,000 active; AID 2322; in the data active = inhibition above about 20%; inconclusive = no clear call, values can overlap the other calls
Target sequence (Q9BYT3 whole entry, looked up): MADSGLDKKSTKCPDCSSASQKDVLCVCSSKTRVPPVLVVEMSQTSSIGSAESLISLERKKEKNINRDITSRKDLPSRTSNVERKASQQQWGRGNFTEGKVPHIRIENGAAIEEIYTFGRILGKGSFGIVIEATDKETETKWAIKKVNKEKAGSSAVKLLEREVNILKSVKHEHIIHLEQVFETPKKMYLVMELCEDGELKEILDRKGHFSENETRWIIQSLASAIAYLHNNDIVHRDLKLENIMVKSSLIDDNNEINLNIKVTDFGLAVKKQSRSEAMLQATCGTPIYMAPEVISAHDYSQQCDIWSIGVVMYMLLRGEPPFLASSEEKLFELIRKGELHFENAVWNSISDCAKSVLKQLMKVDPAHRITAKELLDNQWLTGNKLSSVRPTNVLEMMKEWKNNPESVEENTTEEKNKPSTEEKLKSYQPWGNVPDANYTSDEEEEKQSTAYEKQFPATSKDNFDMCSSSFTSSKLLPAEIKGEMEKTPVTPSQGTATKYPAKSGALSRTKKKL
NOMO-1 viab – STK33 inhibitor candidate reducing NOMO-1 cell viability; NOMO-1 AML viability, CellTiter-Glo luminescence, 72 h; inhibition, % (no concentration beside the values); 7.5% of 37,000 active; AID 2330; in the data active = inhibition above about 80%; inconclusive = no clear call, values can overlap the other calls
Starred values were filed as active, the others as inactive; ? = inconclusive; · = no result given.

SMILES	PD-1 reverse act	STK33 inh	NOMO-1 viab
C[C@@H]1CN([C@H](C)CO)C(=O)c2cccc(NC(=O)c3ccncc3)c2O[C@H]1CN(C)C(=O)Nc1cccc2ccccc12	3.2	·	8.2
N#Cc1c(-c2ccccc2)nc(SCCN2C(=O)c3ccccc3C2=O)[nH]c1=O	1.1	-2.4	5.8
O=C1O[C@H](c2ccccc2)[C@H](c2ccccc2)N2[C@H]1[C@@H](C(=O)N1CCCCCCC1)[C@]1(C(=O)Nc3ccc(C#CC4=CCCCC4)cc31)[C@H]2c1ccccc1OCCO	·	22.0*	·
C[C@@H]1CN([C@@H](C)CO)C(=O)Cc2cc(NC(=O)Nc3ccc(C(F)(F)F)cc3)ccc2O[C@@H]1CN(C)Cc1ccc(C(=O)Nc2ccccc2N)cc1	-3.0	·	127.5*
C[C@@H]1CN([C@H](C)CO)C(=O)c2cc(NC(=O)Nc3cccc4ccccc34)ccc2O[C@@H]1CN(C)Cc1ccc(C(=O)Nc2ccccc2N)cc1	-1.5	·	104.8*
C[C@H](CO)N1C[C@H](C)[C@@H](CN(C)Cc2ccc(Oc3ccccc3)cc2)Oc2c(NC(=O)NC3CCCCC3)cccc2C1=O	-3.2	·	45.6
O=C(Cn1nc2n(c1=O)-c1ccccc1SC2)NC(=O)Nc1ccccc1	-1.3	·	48.2
O=[N+]([O-])c1nn(-c2ccccc2)n(O)c1=NC1CCN(Cc2ccccc2)CC1	·	-2.7	114.3*
C[C@H]1CN([C@@H](C)CO)C(=O)c2cccc(NC(=O)Nc3ccc(C(F)(F)F)cc3)c2O[C@@H]1CN(C)S(=O)(=O)c1cccs1	0.8	·	49.1
N#Cc1c(-c2ccc(Cl)cc2)csc1S(=O)C1CCCCC1 (stereo not given)	-7.3	2.0	24.2
C[C@@H]1CN([C@H](C)CO)C(=O)c2cc(N(C)C)ccc2O[C@H]1CN(C)S(=O)(=O)c1ccc(Cl)cc1	·	·	35.2
O=C(Cn1cnc2sc(-c3ccccc3)cc2c1=O)NCc1ccco1	·	5.2	115.7*
C[C@@H]1CCCCO[C@@H](CN(C)Cc2ccc3c(c2)OCO3)[C@@H](C)CN([C@H](C)CO)C(=O)c2cc(NC(=O)CCC(F)(F)F)ccc2O1	·	0.9	-2.0
COc1cccc(-n2nnnc2SCC(=O)Nc2ccccc2)c1	0.0	2.6	-9.4
CCCn1c2ccccc2c2nnc(Sc3ccc4nsnc4c3[N+](=O)[O-])nc21	·	10.1	104.6*
COc1cc(C(=O)Nc2ccc(S(=O)(=O)Nc3nccs3)cc2)cc(OC)c1OC	·	-0.7	-0.1
C[C@H]1CN([C@@H](C)CO)C(=O)c2cccc(NS(=O)(=O)c3cccs3)c2O[C@H]1CN(C)S(C)(=O)=O	·	·	3.1
COc1ccc(NC(=O)Nc2cccc3c2O[C@H](CN(C)S(=O)(=O)c2ccc(OC)cc2)[C@@H](C)CN([C@H](C)CO)C3=O)cc1	2.0	·	-0.6
C[C@@H]1CN([C@H](C)CO)C(=O)c2cc(NC(=O)CCC(F)(F)F)ccc2O[C@H]1CN(C)Cc1ccc(C(=O)Nc2ccccc2N)cc1	-1.2	·	44.7
C[C@@H]1CN([C@@H](C)CO)C(=O)c2cccc(NC(=O)Nc3ccccc3)c2O[C@H]1CN(C)CC1CCCCC1	·	·	93.1*
C[C@H]1CN([C@@H](C)CO)C(=O)c2cccc(NS(=O)(=O)c3ccc(F)cc3)c2O[C@H]1CN(C)Cc1ccc(Cl)c(Cl)c1	-0.9	·	24.0
CS(=O)(=O)N(CC(=O)Nc1ccc(Oc2ccccc2)cc1)c1cc(Cl)c(Cl)cc1Cl	0.0	2.0	118.2*
CCOc1ccc(NC(=O)C(C)Sc2nc3ccc(F)cc3[nH]2)cc1 (stereo not given)	·	0.0	24.6
C[C@H]1CN([C@@H](C)CO)C(=O)c2cccc(NS(C)(=O)=O)c2O[C@@H]1CN(C)Cc1ccc(C(=O)Nc2ccccc2N)cc1	-0.5	·	11.5
C[C@H](CO)N1C[C@H](C)[C@H](CN(C)Cc2ccncc2)Oc2ccc(NC(=O)Nc3cccc4ccccc34)cc2CC1=O	·	·	124.7*
SMILES	PD-1 reverse act	STK33 inh	NOMO-1 viab
C=C(C)Cn1c(SCc2nc3ccccc3[nH]2)nc2sc3c(c2c1=O)CCCC3	-2.5	0.0	-10.6
Cc1cccc(-c2noc(CN(C(=O)c3ccc([N+](=O)[O-])c(C)c3)C(C)C)n2)c1	-9.6	-0.7	131.7*
C[C@@H]1CN([C@H](C)CO)C(=O)c2cccc(NC(=O)CCCCCC(=O)Nc3ccccc3N)c2O[C@H]1CN(C)CC1CC1	0.2	·	122.2*
C[C@@H]1CN([C@@H](C)CO)C(=O)CCCn2nncc2CO[C@@H]1CN(C)C(=O)Nc1ccc2c(c1)OCCO2	·	2.3	·
C[C@@H]1CN([C@H](C)CO)C(=O)c2cccc(NC(=O)Nc3ccc4c(c3)OCO4)c2O[C@H]1CN(C)Cc1ccc(Oc2ccccc2)cc1	·	·	20.4
Cc1noc(C)c1S(=O)(=O)Nc1cccc2c1O[C@H](CN(C)C(=O)Nc1ccc(F)cc1)[C@H](C)CN([C@@H](C)CO)C2=O	-0.6	·	27.0
C[C@H]1CN([C@@H](C)CO)C(=O)c2cc(NC(=O)Nc3ccccc3)ccc2O[C@@H]1CN(C)Cc1ccc(C(F)(F)F)cc1	0.9	·	?
C[C@@H]1CCCCO[C@@H](CN(C)S(=O)(=O)c2ccc(Cl)cc2)[C@@H](C)CN([C@H](C)CO)C(=O)c2cc(NC(=O)Nc3ccc(C(F)(F)F)cc3)ccc2O1	-2.2	1.2	22.8
Cc1noc(C)c1NC(=O)N(C)C[C@H]1Oc2ccc(NC(=O)c3ccncc3)cc2CC(=O)N([C@H](C)CO)C[C@H]1C	2.0	-1.8	5.8
Cc1sc2nc3c4ccccc4c(NCC4CCCO4)nn3c(=O)c2c1C (stereo not given)	0.4	·	86.9*

Screens deposited in PubChem BioAssay by Broad Institute.
